In PubChem BioAssay AID540317 (National Center for Advancing Translational Sciences (NCATS), 2011):
About 2,200 (0.56%) of roughly 390,000 compounds were called active. Another 3% or so got no clear call; they are omitted. The call rests on the fitted dose curve; in most records, active means well fitted inhibition curve with a large enough effect; inconclusive means small, poorly fitted or top-dose-only effect; inactive means no such curve, though single readings can be large or run the other way. The entries come from a sample that favours actives as a whole.

The compounds below were run against Chromobox protein homolog 1 (Homo sapiens) (UniProt P83916) (assay: HTS for Inhibitors of HP1-beta Chromodomain Interactions with Methylated Histone Tails). Details: AlphaScreen HP1-beta / biotin-H3K9me3 peptide binding; series mostly up to 114 µM; activity change, negative = inhibition: at the top concentration.
Chromobox protein homolog 1 (Homo sapiens), sequence (P83916 whole entry, looked up): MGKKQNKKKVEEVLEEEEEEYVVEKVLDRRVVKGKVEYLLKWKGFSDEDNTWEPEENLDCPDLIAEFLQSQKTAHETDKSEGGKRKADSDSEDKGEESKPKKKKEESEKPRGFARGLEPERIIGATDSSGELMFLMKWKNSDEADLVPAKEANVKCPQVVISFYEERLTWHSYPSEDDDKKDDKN
Source text: As our understanding of epigenetics expands, it is becoming clear that players in this field are potential targets for drug development. This area of epigenetic therapy has established applications for the treatment of cancer and neurological diseases. We have been involved in this field for a number of years and have performed high-throughput screens to identify the first small molecule inhibitors of protein methyltransferases. These methyltransferases target multiple substrates, and thus regulate many arms of an epigenetic pathway. The methylation of different substrates often generates docking sites for effector proteins that harbor binding domains (chromo, tudor, PHD, MBT and ANK repeats). It has been proposed that the binding sites generated for different proteins by these post-translational modifcations mediate downstream effects on chromatin. Consistent with this theory, di- and tri-methylation of histone H3K9 facilitates the binding of heterochromatin protein HP1. The HP1 protein harbors a chromodomain that is responsible for the methyl-dependent interaction between HP1 and lysine 9 of histone H3. HP1 was first described in flies as a heterochromatin associated protein that can regulate gene silencing. It harbors a chromodomain that binds H3K9me3. In addition, it harbors a chromoshadow domain that interacts with a large number of proteins that are involved in heterochromatin formation and gene repression. There are three highly related HP1 isoforms. All three variants are associated with pericentric heterochromatin and it is not clear whether they have specific or redundant functions. MPP8 is also involved in the repression of gene in euchromatic regions (unpublished data) and like HP1 its chromodomain binds H3K9me3. MPP8 harbors an ankyrin repeat region that is likely involved in binding and recruiting interacting proteins with transcriptional repressive function, much like the chromoshadow domain of HP1 does. We hypothesize that by inhibiting specific protein-protein interactions we will be able to develop compounds that block a single arm of an epigenetic pathway. The specificity attained by blocking a single protein-protein interaction will be far greater than that attained by blocking the enzyme that regulates one of many interactions. Low-affinity protein-protein interactions (Kd in the single- to double-digit micromolar range) such as those discussed here have been very difficult to assay by traditional techniques such as fluorescence polarization or fluorescence resonance energy transfer. We have developed a sensitive chemiluminescence-based assay (Quinn, et al. 2009), which serves as the starting point for this project. The following is a validation assay to identify lead compounds that can block methyl-dependent protein-protein interactions (specifically HP1-beta), which can be used as probes to analyze these methyl-driven interactions and perhaps even developed into targeted epigenetic therapies. NIH Chemical Genomics Center [NCGC] NIH Molecular Libraries Probe Centers Network [MLPCN] MLPCN Grant: DA031087 Assay Submitter (PI): Mark Bedford, University of Texas, Medical Anderson Cancer Center, TX
To each well, 2 uL of HP1-beta protein (final 50 nM) and 1 uL biotinylated histone peptide trimethylated at Lys9 [b-H3(1-18)K9me3] (final 50 nM) was added in 1x PBS buffer, pH 7.4, containing 0.01% Tween-20 using a nanoliter dispenser. Formation of a protein-peptide complex proceeded at room temperature for 30 min. A Kalypsys pin-tool was employed to transfer 23 nL of library compound solution in DMSO to each well. Aurintricarboxylic acid (ATA) was used as an intraplate control with a 12-point titration in duplicate. Following a 30 min incubation of the protein-peptide complex with compounds at room temperature, a mixture of 40 ug/mL each streptavidin-coated donor and nickel chelate acceptor AlphaScreen beads (final 10 ug/mL) was added in a 1 uL dispense for a final volume of 4 uL. […]
Further: nearly all actives have a fitted effect of over 70% in size.
Potency means the concentration at half of the fitted maximal effect.

Structure (SMILES)	Potency	activity change, negative = inhibition
COc1ccc(N2C(=O)/C(=C/c3ccco3)C(=O)NC2=S)cc1	14.1 µM (active)	
CCOC(=O)CNC(=O)N1c2ccccc2Sc2ccccc21		52.7% (inactive)
O=C(O)C1CSC(c2cccnc2)N1 (stereo not given)	17.8 µM (active)	
O=C(c1ccccc1[N+](=O)[O-])N1CCC2(CC1)OCCO2		32% (inactive)
O=C(CSc1ccccc1)Nc1ccc(C(=O)Nc2cccc(O)c2)cc1		61.2% (inactive)
CCOc1ccc(S(=O)(=O)NCc2ccc3c(c2)OCO3)cc1C		64.4% (inactive)
CCc1ccc(C2C(C#N)=C(N)Oc3n[nH]c(CC(=O)OC)c32)cc1 (stereo not given)		42.7% (inactive)
CCOCCCNC(=O)c1c(NC(=O)c2nc(SC)ncc2Cl)sc2c1CCCC2		44.8% (inactive)
O=C(Cc1ccc(Cl)cc1)NCCN1CCN(C(=O)Cc2ccc(Cl)cc2)CC1		42.7% (inactive)
O=C(Cc1ccccc1[N+](=O)[O-])N1CCN(Cc2ccc3c(c2)OCO3)CC1		23.3% (inactive)
Nc1nc(NC(=O)/C=C/c2ccc(F)cc2)nn1-c1ccccc1		40.4% (inactive)
O=C(Cc1ccccc1)N1CCN(C2CCCCCC2)CC1	79.4 µM (active)	
CCc1ccccc1NC(=O)c1sc2nc3c(cc2c1N)CN(Cc1ccccc1)CC3		39.4% (inactive)
O=C(COc1ccccc1Cl)Nc1ccc2nc(SCC(=O)N3CCCC3)sc2c1		35.7% (inactive)
COc1ccccc1CN1CCN(C(=O)Cc2ccccc2)CC1	14.1 µM (active)	
c1ccc(CC2CCCCN2)cc1 (stereo not given)		14.8% (inactive)
c1ccc(CCNC2CCCCCC2)cc1		-14.7% (inactive)
COc1ccc(CNC(=O)c2cc3c(-c4ccccc4F)nn(C)c3s2)c(OC)c1		51.6% (inactive)

Structure (SMILES)	Potency	activity change, negative = inhibition
C[C@H]1CN([C@@H](C)CO)C(=O)Cc2cc(NC(=O)Cc3ccccc3)ccc2O[C@H]1CN(C)S(=O)(=O)c1cccs1		47.4% (inactive)
CC(=O)c1ccc(OC(=O)N2CCOCC2)cc1		60% (inactive)
C=CCOC(=O)c1ccccc1C(=O)OCC=C		39.4% (inactive)
Cc1cc(C)c2c(c1)NP(=S)(c1ccccc1)N2 (stereo not given)	50.1 µM (active)	
O=c1[nH]c(=S)[nH]c(O)c1/C=C1\C=Nc2ccccc21		42.9% (inactive)
Cc1ccc2c(c1)C1CN(C)CCC1N2C(=O)c1ccccc1NS(=O)(=O)c1ccc(F)cc1C (stereo not given)		39.3% (inactive)
O=c1c2ccccc2ccc2ccc(P(=O)(O)O)cc12		46.3% (inactive)
Brc1cc(Br)c(Oc2cc(Br)c(Br)cc2Br)cc1Br		76.4% (inactive)
CN(C(=O)CSc1nc2ccc(NC(=O)COc3ccccc3)cc2s1)c1ccccc1		43% (inactive)
Cc1cc2n(n1)C(c1cc(C(C)(C)C)c(O)cc1O)Nc1ccccc1-2 (stereo not given)		42.3% (inactive)
CCN(CC)c1ccc(C2C(C(N)=O)=C(C)Nc3nc(SCc4ccccc4)nn32)cc1 (stereo not given)		33.2% (inactive)
COc1cccc(N2C(=O)NC(=O)/C(=C\c3ccc([N+](=O)[O-])s3)C2=O)c1	31.6 µM (active)	
CCn1cc2nc(SCc3ccccc3Cl)n(CCc3ccccc3)c(=O)c2n1		38.9% (inactive)
O=C(O)c1cc[c]([Sb](=[O])([OH])[OH])cc1[N+](=O)[O-]	0.794 µM (active)	
Cc1ccsc1/C=N/NC(=O)Cc1cc(=O)[nH][nH]1		66.6% (inactive)
O=C(OCC(=O)c1cccs1)C1=COCCO1		30.1% (inactive)
COc1cc(Cl)ccc1Nc1ncc(C(=O)N2CCN(c3ccccc3OC)CC2)c2ccccc12		64.1% (inactive)
